Assay results taken from the supplement of paper PMC9023506.
Structures can show the parent of a compound that is named as a salt.

System: Danio rerio larvae (5 dpf)
Test: optomotor response to fast red moving lines, difference vs DMSO (percentage points (treated minus DMSO)); higher = more of the behaviour than the DMSO vehicle control
Conditions: 10 µM; exposure time: 3 h pre-incubation + 3 h imaging
Description: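 5-dpf wild-type zebrafish larvae were imaged in 96-well plates. They were treated with 190 Tocris FDA-approved drugs at 10 µM (1 µl/ml DMSO) for 3 h before and 3 h during imaging at 28.5 °C, 48 larvae per drug. Automated image analysis gave % time moving and optomotor responses. Values are drug group mean minus DMSO vehicle mean (n=844), in percentage points, for 10 behaviours.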

| Compound | optomotor response |
| --- | --- |
| C[C@H]1C[C@@H]2[C@H]([C@@H](O)C[C@@]3(C)[C@H]2CC[C@]3(O)C(=O)CO)[C@@]2(C)C=CC(=O)C=C12 [Methylprednisolone] | -4.16 |
| CN(C)CCc1c[nH]c2ccc(C[C@H]3COC(=O)N3)cc12 [Zolmitriptan] | -9.74 |
| OC(CNCC(O)C1CCc2cc(F)ccc2O1)C1CCc2cc(F)ccc2O1 (stereo not given) [Nebivolol hydrochloride] | -19.6 |
| CCCCC1=NC2(CCCC2)C(=O)N1Cc1ccc(-c2ccccc2-c2nnn[nH]2)cc1 [Irbesartan] | -14.6 |
| Nc1nc2c(ncn2COCCO)c(=O)[nH]1 [Acyclovir] | 4.83 |
| O=c1[nH]c(=O)n([C@H]2C[C@H](O)[C@@H](CO)O2)cc1C(F)(F)F [Trifluorothymidine] | -0.769 |
| CCc1c2c(nc3ccc(OC(=O)N4CCC(N5CCCCC5)CC4)cc13)-c1cc3c(c(=O)n1C2)COC(=O)[C@]3(O)CC | 0.47 |
| CC1(C)O[C@@H]2[C@@H](CO[C@@]3(COS(N)(=O)=O)OC(C)(C)O[C@@H]23)O1 [Topiramate] | -10.6 |
| CCN(CC)CCNC(=O)c1c(C)[nH]c(/C=C2\C(=O)Nc3ccc(F)cc32)c1C [Sunitinib malate] | 10.6 |
| CCN(Cc1ccncc1)C(=O)C(CO)c1ccccc1 (stereo not given) [Tropicamide] | -0.214 |
| Cc1nnc(C(C)C)n1C1C[C@H]2CC[C@@H](C1)N2CC[C@H](NC(=O)C1CCC(F)(F)CC1)c1ccccc1 (stereo in doubt) [Maraviroc] | 6.43 |
| CCCCNc1cc(C(=O)O)cc(S(N)(=O)=O)c1Oc1ccccc1 [Bumetanide] | -7.16 |
| NC(=O)OCC(COC(N)=O)c1ccccc1 [Felbamate] | 8.45 |
| CN/C(=N\CCSCc1nc[nH]c1C)NC#N [Cimetidine] | -7.27 |
| O=C(O)C[C@H](O)C[C@H](O)/C=C/c1c(C2CC2)nc2ccccc2c1-c1ccc(F)cc1 [Pitavastatin calcium] | 9.78 |
| COc1cc2nc(N3CCN(C(=O)c4ccco4)CC3)nc(N)c2cc1OC [Prazosin hydrochloride] | 3.73 |
| Cc1nc(-c2ccc(OCC(C)C)c(C#N)c2)sc1C(=O)O [Febuxostat] | 8.02 |
| CC(=O)O[C@]1(C(C)=O)CC[C@H]2[C@@H]3C=C(C)C4=CC(=O)CC[C@]4(C)[C@H]3CC[C@@]21C [Megestrol Acetate] | -10.3 |
| CCc1nc(N)nc(N)c1-c1ccc(Cl)cc1 [Pyrimethamine] | 9.74 |
| C=C1[C@H](CO)[C@@H](O)C[C@@H]1n1cnc2c(=O)[nH]c(N)nc21 [Entecavir] | -0.927 |

| Compound | optomotor response |
| --- | --- |
| CC(C)CN(C[C@@H](O)[C@H](Cc1ccccc1)NC(=O)O[C@H]1CO[C@H]2OCC[C@H]21)S(=O)(=O)c1ccc(N)cc1 [Darunavir] | 1.68 |
| COc1cc2nccc(Oc3ccc(NC(=O)C4(C(=O)Nc5ccc(F)cc5)CC4)cc3)c2cc1OC | -16.9 |
| NC(=O)N1c2ccccc2C=Cc2ccccc21 [Carbamazepine] | -9.08 |
| COc1ccc(Cl)cc1C(=O)NCCc1ccc(S(=O)(=O)NC(=O)NC2CCCCC2)cc1 [Glibenclamide] | -19.5 |
| CC#C[C@]1(O)CC[C@H]2[C@@H]3CCC4=CC(=O)CCC4=C3[C@@H](c3ccc(N(C)C)cc3)C[C@@]21C [Mifepristone] | -1.97 |
| CN(CCOc1ccc(NS(C)(=O)=O)cc1)CCc1ccc(NS(C)(=O)=O)cc1 [Dofetilide] | 2.79 |
| Cc1c(-c2ccc(O)cc2)n(Cc2ccc(OCCN3CCCCCC3)cc2)c2ccc(O)cc12 [Bazedoxifene acetate] | 0.818 |
| CCC(C)(C)C(=O)O[C@H]1C[C@@H](C)C=C2C=C[C@H](C)[C@H](CC[C@@H]3C[C@@H](O)CC(=O)O3)[C@H]21 [Simvastatin] | -13.2 |
| COc1cc(Nc2c(C#N)cnc3cc(OCCCN4CCN(C)CC4)c(OC)cc23)c(Cl)cc1Cl [Bosutinib] | 1.89 |
| COC(c1ccccc1)(c1ccccc1)[C@H](Oc1nc(C)cc(C)n1)C(=O)O [Ambrisentan] | -12.3 |
| CN1CCC[C@@H]1Cc1c[nH]c2ccc(CCS(=O)(=O)c3ccccc3)cc12 [Eletriptan hydrobromide] | -9.58 |
| O=C1CCc2cc(OCCCCc3nnnn3C3CCCCC3)ccc2N1 [Cilostazol] | -1.51 |
| CN1CC(=O)N2[C@H](c3ccc4c(c3)OCO4)c3[nH]c4ccccc4c3C[C@@H]2C1=O [Tadalafil] | -10.2 |
| OCc1cc(C(O)CNCCCCCCOCCCCc2ccccc2)ccc1O (stereo not given) [Salmeterol xinafoate] | -5.49 |
| NC(=O)c1ncn([C@@H]2O[C@H](CO)[C@@H](O)[C@H]2O)n1 [Ribavirin] | 0.429 |
| CCCCCCCCc1ccc(CCC(N)(CO)CO)cc1 | 10.4 |
| CC(C)n1c(/C=C/C(O)CC(O)CC(=O)O)c(-c2ccc(F)cc2)c2ccccc21 (stereo not given) [Fluvastatin sodium] | -5.56 |
| CC(C)C(=O)OCC(=O)[C@@]12O[C@H](C3CCCCC3)O[C@@H]1C[C@H]1[C@@H]3CCC4=CC(=O)C=C[C@]4(C)[C@H]3[C@@H](O)C[C@@]12C [Ciclesonide] | -3.93 |
| CCOc1cc(CC(=O)N[C@@H](CC(C)C)c2ccccc2N2CCCCC2)ccc1C(=O)O [Repaglinide] | -12.1 |
| CC(C)(C(=O)c1cccnc1)c1cccnc1 [Metyrapone] | -11.5 |
